Shown are actives, neighbours in structure and some others; about 13% of the full set was active somewhere.
HCV inh = HCV inhibition; hit rate 3.4% among 340,000; AID 651820; Potency, µM (top dose mostly 41.8 µM), for the others: at the top dose activity change, negative = inhibition, hits mostly inhibitors; Huh7.5.1 HCVcc-Cre infection, luciferase reporter, 44 h; also: potency is read from the fitted curve at half-maximal effect
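Cells (1,000/well) were plated 4 h before compound, then infected with HCVcc-Cre virus (~0.5 moi). After 44 h further culture, infection was read as luciferase luminescence following a 15 min substrate incubation at room temperature.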
Pf growth 48h = P. falciparum growth inhibition at 48 hours (one generation) | P. falciparum luciferase growth in erythrocytes, 48 h | Potency, µM (titrated, usually from 28.7 µM), for the others: top-dose activity change, negative = inhibition, hits mostly inhibitors | hit rate 5.9% among 310,000 | AID 504832; also: potency is read from the fitted curve at half-maximal effect
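Firefly luciferase activity from engineered P. falciparum reports growth; inhibitors lower the luminescent signal. Cultures contained 2% hematocrit erythrocytes at 0.1% final parasitemia.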
HCMV inh = inhibitors of human cytomegalovirus; activity change, negative = inhibition, % at 57.5 µM; hit rate 4.5% among 410,000; AID 1259415; HFF cells, HCMV-luciferase reporter, 72 h; hits give low values; in the data active = activity change below about -60%; inconclusive = no clear call, values can overlap the other calls; inactive = above about -39%
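Compounds were evaluated in HFFs infected with an HCMV luciferase reporter virus (MOI 1 PFU/cell). Luciferase in lysates collected 72 h post infection served as the replication measure.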
Pf growth 96h = inhibits malaria parasite growth, 96 h. AID 504834. Potency, µM (top dose mostly 28.7 µM), without a hit: at the top dose activity change, negative = inhibition, hits mostly inhibitors. hit rate 6.9% among 320,000. P. falciparum luciferase reporter growth, 96 h; also: potency is read from the fitted curve at half-maximal effect
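Compounds incubated with erythrocytes infected by luciferase-expressing P. falciparum (2% hematocrit, 0.05% parasitemia final) for 96 hours, 37 C in 5% CO2. Growth inhibition scored as decreased luciferase luminescence.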
An asterisk follows results filed as active; u = inconclusive; x = not tested or not shown; + = active, no number; ! = not active in a repeat; [ ] = remark or other dose. Unless noted, calls follow the shape of the dose curve; as a rule, active = well fitted inhibition curve with a large enough effect; inconclusive = small, poorly fitted or top-dose-only effect, or another doubt; inactive = no such curve, though single readings can be large or run the other way. % is scaled to controls: 0 for no effect and ±100 for the full control effect.

SMILES | HCV inh | Pf growth 48h | HCMV inh | Pf growth 96h
COc1ccc(NC(=O)COc2coc(CN3CCc4ccccc4C3)cc2=O)cc1 | u | -16.2% | -16.9 | 13.1µM*
O=C(CCc1ccccc1)NCc1ccc2c(c1)CCN2C(=O)c1ccc(Cl)cc1 | x | x | 25.8 | x
O=S(=O)(Nc1ccc(O)c(CN2CCCCC2)c1)c1ccccc1 | -4.4% | u | 62.1 | 0.586µM*
COc1ccc([C@H]2C[C@H](n3cc(COC(=O)c4ccccc4)nn3)[C@@H](O)CN2Cc2cccs2)cc1 | x | x | 22.5 | x
CCc1nn(CC(=O)N2CCN(Cc3ccc4c(c3)OCO4)CC2)c(=O)c2cc3occc3n12 | u | 3.5% | -61.1* | -1.8%
CN(Cc1ccccc1)C(=O)CCCn1c(=O)[nH]c2cc(Cl)ccc2c1=O | -21.4% | x | 3.4 | 14.7µM*
COc1ccc(-n2sc3ccccc3c2=O)cc1 | x | x | -102.0* | x
Cc1ccccc1C(=O)OCc1cc(=O)n2nc(C3CCCCC3)sc2n1 | x | x | 8.7 | x
Nc1cc(=O)nc(SCC(=O)Nc2ccc(F)cc2)n1-c1ccccc1Cl | x | x | 24.4 | x
O=C(Nc1c2c(nc3ccccc13)CCCC2)c1cccc([N+](=O)[O-])c1 | u | 28.0% | -64.2* | 50.7%
COc1ccc(CNC(=O)CCc2ccc(S(=O)(=O)N3CCCCCC3)cc2)cc1 | -28.7% | u | 0.0 | u
Cc1ccc2scc(N3CCc4ccccc4C3)c(=O)c2c1 | x | x | 25.5 | x
Nc1ncnc2c1ncn2CCc1ccccc1 | 0.9% | 22.2% | u | u
CCOc1ccccc1NC(=O)c1cc(-c2cc(OC)c(OC)c(OC)c2)nc2ccccc12 | 8.91µM* | u | 28.8 | u
CC(=O)c1cc(-c2ccccc2)n(CC(=O)NC(C)(C)C)c1C | 7.0% | -0.4% | 10.1 | 13.1µM*
COc1cc(C(=O)OCC(=O)NCCCc2ccccc2)ccc1OCC(C)C | -8.6% | u | 21.2 | 5.86µM*
COc1ccc(S(=O)(=O)NCCc2cn3ccsc3n2)cc1OC | x | x | -6.3 | x
CCn1c(-c2ccc(-c3ccccc3)cc2)c[nH]c1=S | 10µM* | x | -9.3 | 4.65µM*
COc1cc(OC)c2c(-c3cccc(-c4ccc(OC(F)(F)F)cc4)c3)cc(=O)oc2c1 | 19.3% | x | 15.2 | x
COc1ccc(NC(=O)COC(=O)c2cccc(S(=O)(=O)N(C)C)c2)cc1 | 0.1% | 74.9%[5.75 µM] | -1.8 | 56.2%[5.75 µM]
COc1cc(NC(=O)c2noc3c2CC(C)CC3)c(OC)cc1Cl (stereo not drawn) | x | x | 31.2 | x
Cc1cccc(C)c1OCC(=O)Nc1cccc(NC(=O)c2ccco2)c1 | 11.2µM* | u | -31.2 | x
CCCCNC(=S)Nc1ccc2nc(N3CCN(CC)CC3)cc(C)c2c1 | 12.6µM* | -2.8%[0.00184 µM] | -17.0 | u
CC(=O)Nc1ccc(N2S(=O)(=O)c3ccccc3S2(=O)=O)cc1 | -24.6% | -16.0% | 24.3 | 11.7µM*
O=C(OCCC12CC3CC(CC(C3)C1)C2)c1ccc(NCc2cc(O)ccc2O)cc1 | 2.24µM* | x | -77.1* | x
SMILES | HCV inh | Pf growth 48h | HCMV inh | Pf growth 96h
C[C@H]1C[C@@H]2[C@@H]([C@@H](O)C[C@@]3(C)[C@H]2CC[C@]3(O)C(=O)CO)[C@@]2(C)C=CC(=O)C=C12 | x | -15.6%[12.8 µM] | x | u
Cc1ccccc1NC(=O)N1CCc2cc(S(=O)(=O)N3CCC(C)CC3)ccc21 | x | x | 2.4 | x
CC(C)(C)OC(=O)N1CCN(c2ccc(NC(=O)c3ccco3)cc2)CC1 | -18.7% | 7.38µM* | -39.6 | 1.9%
COc1ccc(CN2COc3ccc4c(C)cc(=O)oc4c3C2)cc1 | x | x | -13.2 | x
Cc1ccc(Cn2c(CN3CCN(C(=O)c4ccco4)CC3)nc3c2c(=O)n(C)c(=O)n3C)cc1 | u | 2.08µM* | -20.1 | u
O=C(O)CSc1c2c(nc3cc(C(=O)Nc4ccc(F)c(Cl)c4)ccc13)CCCC2 | -18.9% | 5.6% | 10.0 | 1.04µM*
COc1ccccc1/C=C/CN1CCC(n2nccc2NC(=O)CCc2ccccc2)CC1 | 3.55µM* | u | u | u
O=C(Cn1nc(-c2ccccc2)c2ccccc2c1=O)Nc1ccccn1 | 6.1% | 10.5% | -61.4* | x
CCc1nn(-c2ccccc2)c(=S)c2ccccc12 | u | -9.1% | -63.1* | 4.8%
CSc1cccc(NC(=O)C2CCN(S(=O)(=O)c3ccc4[nH]c(=O)ccc4c3)CC2)c1 | x | x | 13.5 | x
COC(=O)Cn1c(=NC(=O)c2ccc(S(=O)(=O)N3CCOCC3)cc2)sc2cc(S(N)(=O)=O)ccc21 | x | u | 42.9 | u
CC1CN(c2ncc(/C=N/NC(=O)c3ccccc3O)s2)CC(C)O1 (stereo not drawn) | -18.6% | u | 117.3 | u
Cc1ccc2oc(-c3ccc(C)c(NC(=O)C(C)(C)Oc4ccc(Cl)cc4)c3)nc2c1 | x | x | 86.6 | x
Cc1onc(-c2ccccc2Cl)c1C(=O)N(Cc1nc(-c2ccccc2)no1)C1CCCCC1 | 11.2µM* | x | -26.9 | u
COc1cc(OC)c(CN2CCC(CO)(CCOc3ccccc3)CC2)c(OC)c1 | u | u | u | 0.0%
Cc1cccc(-c2ccc(NC(=O)C3CCN(CC4CC4)CC3)cc2)c1 | 10µM* | u | -11.4 | 36.3%
CSc1cccc(NC(=S)NCCCN2CCN(c3ccc(F)cc3)CC2)c1 | 24.6% | u | -20.7 | 8.28µM*
O=C(Cn1ncc(Cl)c(Cl)c1=O)NCC1CCCCC1 | 2.82µM* | -18.2% | -100.7* | -2.9%
CCN(CC)S(=O)(=O)c1ccc2oc(C(=O)NCC3COc4ccccc4O3)c(C)c2c1 (stereo not drawn) | 10µM* | 10.4µM* | -36.0 | u
Cc1c(C(=O)NCc2ccccn2)oc2ccc(S(=O)(=O)N3CCC4(CC3)OCCO4)cc12 | 2.1% | 13.1µM* | 17.0 | u
COc1ccc(C)cc1NC(=O)C(CCSC)NS(=O)(=O)c1ccc2c(c1)oc(=O)n2C (stereo not drawn) | x | x | 0.0 | x
O=C(c1cc(-c2cccs2)on1)N1CCOCC1 | 12.3% | 221.4% | 63.4 | u
Cc1ccc(C)c(NC(=O)CCN2CCc3ccccc3C2)c1 | 2.5% | 13.1µM* | -24.8 | 0.0%
S=C(NCc1cccs1)Nc1cccc(Cl)c1 | -15.6% | u | -69.4* | u
Cc1nc(-c2ccc(Cl)cc2)sc1CCNC(=O)c1cccs1 | x | x | 23.6 | x
SMILES | HCV inh | Pf growth 48h | HCMV inh | Pf growth 96h
C[C@H](O)[C@@H]1C(=O)N2CCc3ccc(N4CCN(C)CC4)cc3[C@@H]2C[C@@H]1N(C)C(=O)c1cccnc1 | x | x | 2.3 | x
CCOc1ccc(N(CC(=O)Nc2ccc(C)c(C)c2)S(=O)(=O)c2c(C)noc2C)cc1 | u | u | -70.7* | u
COc1cccc2cc(C(=O)Nc3ccc(CC(=O)O)cc3)c(=O)oc12 | x | x | -72.4* | x
CCOc1ccc(NC(=O)c2ccc3c(=O)n4nc(Nc5ccccc5C)sc4nc3c2)cc1 | x | x | 5.5 | x
COc1cc2c(cc1OC)C(C)N(C(=O)c1ccc(Cl)c(S(=O)(=O)N3CCCCC3)c1)CC2 (stereo not drawn) | 8.91µM* | u | -63.7* | u
CCN1CCN(c2cc(C)c3cc(NC(=O)c4cccc(OC)c4)ccc3n2)CC1 | u | u | u | 2.08µM*
CC(=O)c1ccccc1NC(C(=O)NC1CCCCC1)c1ccccc1F (stereo not drawn) | x | x | -11.1 | x
CCC1CCCCN1C(=O)Cn1c(=O)cc(C(F)(F)F)c2c(C)nn(C)c21 (stereo not drawn) | x | x | -19.9 | x
CC(C)[C@H](NC(=O)C1CCCC1)C(=O)N1CCC[C@H]1C(=O)NCCc1ccccc1Cl | x | x | -38.5 | x
Cc1c(CCOC(=O)c2ccc(N3CCOCC3)c([N+](=O)[O-])c2)sc[n+]1CC#N | 15.8µM* | 94.7% | -35.6 | u
Cc1cccc(NC(=O)C2CCCN(S(=O)(=O)c3ccc4c(c3)oc(=O)n4C)C2)c1 (stereo not drawn) | -19.2% | u | +! | u

Source: PubChem BioAssay
